Reference: PubChem BioAssay (NCI)
This is part of a sample that, as a whole, favours compounds with a hit. Of some 79,000 tested, about 15% had one in any assay. Rule as the data show it: active = growth inhibition above about 70%; inactive = the rest.

Assays:
[1] = NCI Yeast Anticancer Drug Screen. Data for the rad50 strain (AID 155);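 also: 0% = growth of vehicle-only cultures of the same strain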; settings: S. cerevisiae rad50 strain growth inhibition; at 50.0 µM; hits give high values
How it was run: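 Growth of the mutant yeast was measured after compound exposure and referenced to vehicle-treated cultures.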

[2] = NCI Yeast Anticancer Drug Screen. Data for the mec2-1 strain (AID 157); settings: S. cerevisiae mec2-1 strain, at 50.0 µM, hits give high values
How it was run: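 Compounds were applied to mec2-1 yeast cells. Their growth was then compared with that of vehicle-treated cultures to give growth inhibition.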

[3] = NCI Yeast Anticancer Drug Screen. Data for the sgs1 mgt1 strain (AID 161);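 also: 0% = growth of cultures given vehicle only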; settings: S. cerevisiae sgs1 mgt1 strain, at 50.0 µM, hits give high values
How it was run: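 This yeast growth screen uses a strain with defined DNA-repair lesions; compound-treated growth is compared with vehicle-treated growth.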

[4] = NCI Yeast Anticancer Drug Screen. Data for the cln2 rad14 strain (AID 165);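 also: 0% = growth equal to vehicle treated cultures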; settings: S. cerevisiae cln2 rad14 strain, at 50.0 µM, hits give high values
How it was run: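 Strain: cln2 rad14 yeast, altered in cell cycle control and DNA damage repair. Read-out: growth inhibition vs vehicle.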

[5] = NCI Yeast Anticancer Drug Screen. Data for the bub3 strain (AID 167); settings: S. cerevisiae bub3 mutant strain, at 50.0 µM, hits give high values
How it was run: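 Whole-cell yeast assay. The mutant strain was incubated with compounds, and growth inhibition was determined by comparison with vehicle-treated cells.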

[6] = NCI Yeast Anticancer Drug Screen. Data for the mlh1 rad18 strain (AID 175); settings: S. cerevisiae mlh1 rad18 strain growth inhibition; at 50.0 µM; hits give high values
How it was run: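 A repair-deficient yeast strain is exposed to test compound, and growth is scored relative to vehicle-treated controls.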

Measured: growth inhibition

CSC1=Nc2cc3c(cc2C(=O)N2C[C@H](O)CC12)OCO3 (stereo not given in full)
inactive: [1] -20.9% | [2] -25.5% | [3] -10.9% | [4] -34.2% | [5] -10.8% | [6] -6.3%

CCOC(=N)CC(=O)NC(C)c1ccccc1 (stereo not given)
inactive: [1] 2.25% | [2] -3.6% | [3] -6% | [4] 14.3% | [5] 0.15% | [6] 1.85%

O=C(N/C(=C\c1ccccc1[N+](=O)[O-])c1nc2ccccc2[nH]1)c1ccccc1
inactive: [1] -3.4% | [2] -1.45% | [3] 1.2% | [4] -1.15% | [5] 6.85% | [6] -1.7%

CC1(C)C2CC=C(/C=N\Nc3ccc([N+](=O)[O-])cc3[N+](=O)[O-])C1C2 (stereo not given)
inactive: [1] -1.5% | [2] 1.95% | [3] -2.3% | [4] -3.35% | [5] -11.6% | [6] -12.1%

CCN(CC)CC(O)C=O (stereo not given)
inactive: [1] 10.6% | [2] -6.7% | [3] -3.85% | [4] 3.85% | [5] -9.5% | [6] 6.7%

O=C(NCC(F)(F)C(F)(F)C(F)(F)C(F)(F)C(F)(F)C(F)(F)C(F)(F)F)Oc1ccccc1
inactive: [1] 39.2% | [2] 3.3% | [3] 26.7% | [4] 9.45% | [5] -2.05% | [6] 3.35%

CCCCCCOC(=O)c1cccc(C)c1
inactive: [1] 7.15% | [2] 4.4% | [3] 5.8% | [4] -35% | [5] 6.85% | [6] 11.2%

COC(=O)c1ncn(C(C(=O)OC)C(=O)OC)c1O
inactive: [1] -5.6% | [2] -6.75% | [3] -4.75% | [4] -14.4% | [5] -5.1% | [6] -10.8%

CCOC(=O)NC(C#N)=C(Cl)Cl
inactive: [1] 37.5% | [2] 47% | [3] 49% | [4] 14.1% | [5] 38.5% | [6] 43.6%

O=P(OC1=NCCN1Cc1ccccc1)(OC1=NCCN1Cc1ccccc1)N1CC1
inactive: [1] 16.9% | [2] 5.6% | [3] 21.7% | [4] 32.4% | [5] 3.75% | [6] -6.2%

Cc1cc2nc(CC(=O)c3cccnc3)c(=O)[nH]c2cc1C
inactive: [1] 0.9% | [2] 3.05% | [3] 12.4% | [4] 18.3% | [5] -8.05% | [6] 15.8%

O=[n+]1ccn([O-])c2cc(Cl)ccc21
inactive: [1] 13.6% | [2] 13.2% | [3] 10.2% | [4] -16.2% | [5] -5.1% | [6] 9.85%

COC1CC(NC(C)=O)C(OC(=O)c2ccccc2)C(CBr)O1 (stereo not given)
inactive: [1] 17.6% | [2] 1.4% | [3] 2.45% | [4] 15.2% | [5] -1.8% | [6] 19.6%

CC1N=C(SCc2ccc(Cl)cc2)N2C(C)N=C(SCc3ccc(Cl)cc3)N12 (stereo not given)
inactive: [1] -12.7% | [2] -40% | [3] 5.8% | [4] 2.7% | [5] 5.6% | [6] -6.95%

CSC1C(=O)Nc2ccc([N+](=O)[O-])cc21 (stereo not given)
inactive: [1] -11.6% | [2] -12.7% | [3] 0.45% | [4] -19.3% | [5] -39.7% | [6] -0.8%

O=C(OCC1OC(OC(=O)c2ccccc2)C(O)C1OC(=O)c1ccccc1)c1ccccc1 (stereo not given)
inactive: [1] 45.2% | [2] 15.7% | [3] 19.3% | [4] 38.2% | [5] 35.7% | [6] 49.5%

O=C1OC(c2ccccc2)=N/C1=C\c1ccc(F)cc1
inactive: [1] -10.4% | [2] -17.5% | [3] -1.75% | [4] -10.2% | [5] -19.3% | [6] -3.75%

O=c1[nH]cc(O)c(=O)[nH]1
inactive: [1] -25.1% | [2] -41.3% | [3] -8.95% | [4] 12.7% | [5] -17.8% | [6] 6.4%

CC(C)=CCCC(C)(OC1OC(COC2OCC(O)C(O)C2O)C(O)C(O)C1O)C1CCC2(C)C1C(O)CC1C3(C)CCC(OC4OC(CO)C(O)C(O)C4OC4OC(CO)C(O)C(O)C4O)C(C)(C)C3CCC12C (stereo not given)
inactive: [1] -15.8% | [2] -26.1% | [3] -6.05% | [4] 6.6% | [5] 4.55% | [6] 18.4%

CC(C)(C)C1(C#N)C(=O)N(c2ccc(Cl)cc2)C12c1ccccc1-c1ccccc12 (stereo not given)
inactive: [1] 4.55% | [2] 9.55% | [3] 6.45% | [4] 19.2% | [5] -4.5% | [6] 20.4%

C/C(CC1SCCCS1)=C(/C)CC1SCCCS1
inactive: [1] -34.8% | [2] -38.6% | [3] -23.1% | [4] -5% | [5] 2.25% | [6] -45%

CCOC(=S)SCc1ccc([N+](=O)[O-])cc1
inactive: [1] 69.8% | [2] 18.4% | [3] 27.8% | [4] 18.6% | [5] 43% | [6] 16.9%

O=Cc1c[nH]c2ccccc12
inactive: [1] -7.7% | [2] 9.95% | [3] 22.8% | [4] -15.6% | [5] 1.85% | [6] 6.25%

CC(C)CC(NC(=O)OC(C)(C)C)C(=O)NC(Cc1c[nH]c2ccccc12)C(=O)NN (stereo not given)
inactive: [1] 37.8% | [2] 14.2% | [3] 29.4% | [4] 32.3% | [5] 0.75% | [6] 27.7%

CCOC(=O)c1cc2sc(NC(=O)c3ccco3)nc2o1
inactive: [1] 10.8% | [2] 12.2% | [3] 48.8% | [4] 4.3% | [5] 6.6% | [6] 27.6%

Cc1cc2nc3c(=O)[nH]c(=O)nc-3n(CCOC(=O)CCC(=O)O)c2cc1C
inactive: [1] -8.35% | [2] 9.45% | [3] 10.5% | [4] 0.2% | [5] 3.1% | [6] 3.95%

C[n+]1c(/C=C/c2ccc3c(c2)OCO3)ccc2ccccc21
inactive: [1] 1.55% | [2] -0.2% | [3] 22% | [4] 6% | [5] 14.1% | [6] 14.2%

Cc1nccnc1N1CCCCC1
inactive: [1] 19.7% | [2] -0.75% | [3] -5.8% | [4] 15.9% | [5] 1.9% | [6] -11.3%

CCOc1ccccc1NC(=O)C(=O)C(/C(=N/N)C(=O)OC)c1nc2ccc([N+](=O)[O-])cc2[nH]c1=O (stereo not given)
inactive: [1] 16.9% | [2] -10% | [3] 5.7% | [4] 15.4% | [5] -1.35% | [6] 9.25%

Oc1ccccc1-c1cc(-c2ccccc2)nc(NCCCCNc2nc(-c3ccccc3)cc(-c3ccccc3O)n2)n1
inactive: [1] -5.05% | [2] -3.95% | [3] -14.7% | [4] -21.8% | [5] -1.75% | [6] -2.65%

CCN(CC)CCCC(C)Nc1cc(C)c2nc(C)cc(C)c2c1C (stereo not given)
inactive: [1] -22.1% | [2] 9.45% | [3] 17% | [4] -13% | [5] 3.4% | [6] -18.6%

Cc1cccc(C)c1NC(=O)C(=O)C(C#N)c1c(Cl)cccc1Cl (stereo not given)
inactive: [1] -38% | [2] 5.2% | [3] 16.4% | [4] -25.2% | [5] -4.85% | [6] 10.7%

CCN(CC)C1CS(=O)(=O)OC2=C1CSCC2 (stereo not given)
inactive: [1] -2.4% | [2] 19.1% | [3] 11.3% | [4] 3.75% | [5] 4.35% | [6] -31.5%

Cc1nn(C)c(=O)c(N)c1-c1cc(-c2ccc(Cl)cc2)n[nH]1
inactive: [1] 13.9% | [2] 4.45% | [3] 19.9% | [4] 20.1% | [5] 18.1% | [6] 13.9%

O=C(c1ccc(F)cc1)c1c[nH]c(=O)[nH]c1=O
inactive: [1] -0.45% | [2] -18.1% | [3] -7.85% | [4] -6.85% | [5] 2.6% | [6] -33.2%

Cn1cnc([N+](=O)[O-])c1C(=O)NCc1ccccc1
inactive: [1] -2.5% | [2] 9.1% | [3] 5.15% | [4] -20.8% | [5] -7.35% | [6] -9.05%

CN(C)CCC1(C#N)CCCCC1
inactive: [1] 5.3% | [2] 23.3% | [3] 10.4% | [4] -19.3% | [5] 12.4% | [6] 1.65%

O=C(O)C1C(Br)C(Br)C1C(=O)O (stereo not given) (tested in a mixture with another compound)
inactive: [1] 0.25% | [2] -16.6% | [3] -12.2% | [4] -22.2% | [5] -15.3% | [6] -19.3%

c1ccc(-c2nc3n(n2)CCC(c2ccccc2)S3)cc1 (stereo not given)
inactive: [1] -7.95% | [2] -18.1% | [3] -15.5% | [4] 3.9% | [5] 6.1% | [6] -8.75%

O=C(COc1c(Cl)cc(Cl)c2ccccc12)NC1c2ccccc2Oc2ccccc21
inactive: [1] 22.6% | [2] 0.4% | [3] 34.1% | [4] 7.45% | [5] 10.2% | [6] 14.4%
